High-throughput results from PubChem.
TRHR PAM: allosterically enhances the human TRH receptor; P34981; TRHR cells, fluo-8 calcium fluorescence, EC20 TRH enhancement; enhancement, % at 2 µM; 0.66% of 360,000 active; AID 493056; in the data active = enhancement above about 30%; also: 0% is about no effect
Target sequence (P34981 whole entry, looked up): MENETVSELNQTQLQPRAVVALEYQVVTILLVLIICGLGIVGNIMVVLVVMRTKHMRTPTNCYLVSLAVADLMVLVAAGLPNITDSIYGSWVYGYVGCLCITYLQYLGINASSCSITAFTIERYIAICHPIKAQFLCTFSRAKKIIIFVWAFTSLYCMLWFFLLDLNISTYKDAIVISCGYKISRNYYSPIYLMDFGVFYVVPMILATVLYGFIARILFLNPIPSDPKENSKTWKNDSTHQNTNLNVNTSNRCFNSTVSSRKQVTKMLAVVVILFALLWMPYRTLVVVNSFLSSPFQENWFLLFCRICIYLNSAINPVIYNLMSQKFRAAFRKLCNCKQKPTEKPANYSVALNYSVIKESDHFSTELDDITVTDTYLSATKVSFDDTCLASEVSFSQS
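TRHR-expressing cells loaded with fluo-8 calcium dye were read kinetically (ex 480/em 530) during compound addition, then stimulated with an EC20 of TRH (10 nM final). Enhancement of the Gq-mediated intracellular calcium response was scored.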
IL-2 act: IL-2 activation; IL-2 activation reporter assay, cell-based qHTS; stimulated with anti-CD3/CD4/CD28 beads; in transgenic mouse T cells; activation, % (series mostly up to about 46 µM); 0.065% of 360,000 active; in the data active = activation above about 50%; inconclusive = mostly about 30% to 49%; also: 0% is about no effect
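Readout is EGFP and DsRed signal by fluorescent plate cytometry after 18 h at 37 degrees C. Transgenic mouse T cells (750/well) received compound for 60 min before bead stimulation (anti-CD3, anti-CD4, anti-CD28); memory T cells served as non-tolerant control.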
Epigenetic reg: epigenetic control regulation, reporter derepression; 0.2% of 280,000 active; AID 1865; murine LDR cells, GFP reporter derepression, 30 h; Potency, µM (doses to about 53.9 µM), for the others: at the top dose GFP activation, actives largely listed as activators; also: potency is read from the fitted curve at half-maximal effect; % of control where 0% means no effect; nearly all actives have a fitted effect of over 60% in size
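Derepression of a silenced CMV-GFP reporter in murine LDR cells is scored by enumerating GFP-positive cells with a laser-scanning microplate cytometer after 30 hours of treatment at 37 C.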
CBFb RUNX1 block: inhibitors of human CBF-beta and RUNX1 interaction. 230,000 tested, under 10 active. AID 1477. Potency, µM (highest dose often 59.8 µM), inactives show at the top dose activity, negative = inhibition, usual class: inhibitors. Q01196+Q13951. AlphaScreen CBFb-His/RUNX1-biotin binding, biochemical; also: % of control where 0% means no effect
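Compounds were screened at multiple concentrations against a preformed CBF-beta(His)/RUNX1(biotin) complex (30 nM of each) for 15 min at room temperature, followed by 90 min with nickel and streptavidin beads and AlphaScreen reading.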
MBNL1 CUG block: MBNL1-poly(CUG) RNA binding inhibition. Q9NR56. TR-FRET MBNL1-His/biotin-(CUG)12 binding, 665/545 ratio. Potency, µM (top dose mostly 57.5 µM), for the others: at the top dose activity change, negative = inhibition, actives largely listed as inhibitors. 0.036% of 280,000 active. AID 2675; active = well fitted inhibition curve with a large enough effect in the signal ratio, with a control signal flat, not every such curve was filed as active; inconclusive = small, poorly fitted or top-dose-only effect, or effect the other way, or a change in a side signal; inactive = no such curve, though single readings can be large or run the other way; the % refers to the signal ratio; also: potency is read from the fitted curve at half-maximal effect; % is scaled to controls: 0 for no effect and ±100 for the full control effect
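TR-FRET between His-tagged MBNL1 and biotin-(CUG)12 RNA, detected with Tb anti-His antibody (0.055 ng/ul) and streptavidin-XL665 (5 nM), 60 min at room temperature. Compounds titrated 92 nM to 58 uM; 665/545 nm ratio normalized to buffer and complex controls.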
TRHR ag: activates the human TRH receptor; P34981; TRHR cells, calcium flux fluo-8, FDSS agonist mode; activation, % at 2 µM; 0.18% of 360,000 active; in the data active = activation above about 30%; also: 0% is about no effect
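TRHR-expressing cells loaded with fluo-8 calcium dye; 23 nL library compound pin-transferred, kinetic FDSS fluorescence (Ex 480/Em 530) recorded about 180 s for agonist-induced calcium release, before a 10 nM TRH EC20 addition for potentiator mode.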
Numbers without * were called inactive; u = inconclusive; x = no result shown; ! = repeats disagree. Rows were chosen to be rich in hits. Some 0.88% of all compounds tested hit in one or more screens of this group. Unless noted, calls follow the shape of the dose curve; as a rule, active = well fitted curve in the direction sought with a large enough effect; inconclusive = small, poorly fitted or top-dose-only effect, or another doubt; inactive = no such curve, though single readings can be large; an effect the other way counts as inactive or inconclusive.

SMILES	TRHR PAM	IL-2 act	Epigenetic reg	CBFb RUNX1 block	MBNL1 CUG block	TRHR ag
O=C(O)c1sc2cc(C(F)(F)F)cnc2c1-c1ccccn1	8	-1	0%	-4%	-6%	0
Cc1nnc(SCCn2c(N3CCN(C)CC3)nc3c2c(=O)[nH]c(=O)n3C)s1	41*	0	-1%	-3%	-4%	0
O=C(O)c1ccccc1C=NNc1ccc([N+](=O)[O-])cn1	x	-1	x	x	x	x
COC(=O)c1ccccc1SC(CC(=O)c1ccccc1)c1ccc(F)cc1 (stereo unspecified)	-2	-1	22µM*	u	-8%	1
O=C(Cn1cc(S(=O)(=O)c2ccccc2)c(=O)c2cc3c(cc21)OCO3)Nc1ccc(Cl)cc1	-2	x	0%	x	x	1
O=C(CN1C(=O)COc2ccc(S(=O)(=O)N3CCOCC3)cc21)N1CCN(c2ccccc2F)CC1	33*	x	-1%	x	x	0
Cc1cc(C)n2c(Nc3ccccc3C)c(-c3cccs3)nc2n1	0	x	-2%	x	x	-1
Cc1cc2oc(C(=O)N(Cc3ccco3)Cc3ccccc3Cl)c(C)c2cc1C	41*	x	-3%	x	x	2
CC(C)NCC(O)c1ccc2ccccc2c1 (stereo unspecified)	2	0	1%	15%	x	-2
CCN(CC)c1ccc(/C=C/C(=O)c2ccc(Br)cc2)cc1	-1	u	16%	u	3%	166*
CCc1ccccc1NC(=O)CN(c1ccccc1)S(=O)(=O)c1ccsc1C(=O)OC	3	x	1%	x	x	0
COc1ccc(-c2oc3ccccc3c2C#CC(C)(C)O)cc1	31*	0	x	x	x	0
CCOc1ccc(-c2nc(C#N)c(NC3CC3)o2)cc1	32*	-2	-1%	-14%	-1%	0
COc1ccc(CCNC(=O)C(=O)Nc2ccc(C)c(C)c2)cc1	32*	x	0%	x	x	-1
Cc1ccc(N2CC(=O)N(NC(=O)c3sc4nc(C)cc(C)c4c3N)CC2=O)cc1	38*	6	0%	6%	38%	0
CCOC(=O)N1CCN(C(=O)CCN2C(=O)/C(=C\c3ccc(OC)c(OC)c3)SC2=S)CC1	x	93*	x	x	x	x
CCOc1ccc(CCNC(=O)c2cccc3c2C(=O)N(CCOC)C3)cc1OCC	-5	55*	x	x	-12%	-1
O=C1S/C(=C/c2ccc(N3CCOCC3)o2)C(=O)N1Cc1c(F)cccc1Cl	-11	13	2.5µM*	-3%	8%	28
CC(=O)c1cccc(NC(=O)Nc2nc(C)cc(C)n2)c1	33*	0	x	x	-4%	-1
COc1ccc(-c2nc3n(n2)C(c2ccccc2OC)C(C(=O)Nc2cccnc2)=C(C)N3)cc1 (stereo unspecified)	4	x	-1%	x	x	-1
Cc1cccc(NC(=O)CN(C)C(=O)c2ccc3ccccc3n2)c1C	-1	-2	x	x	x	0
COc1ccc(-c2cc(C(=O)Oc3cccc(C)c3C)c3ccccc3n2)cc1	14	x	-2%	x	x	-1
COc1cc(CNC(=O)c2cnc(SC)nc2-c2ccccc2)cc(OC)c1OC	4	x	-1%	x	x	0
COc1ccc(Cn2c(C(=O)O)c(CNCc3ccc(SC)cc3)c3ccc(OC)cc32)cc1	22	x	-2%	x	x	0
O=C1S/C(=C\c2ccc(N3CCOCC3)o2)C(=O)N1c1ccccc1	9	0	14µM*	-11%	14%	63*
SMILES	TRHR PAM	IL-2 act	Epigenetic reg	CBFb RUNX1 block	MBNL1 CUG block	TRHR ag
CCOC(=O)C(C(=O)OCC)c1cc(Br)c2noc3c2c1C(=O)c1ccccc1-3	13	2	3.5µM*	u	u	1
COc1ccc2nc(NS(=O)(=O)c3ccc(C)cc3)c(Nc3cc(Cl)ccc3OC)nc2c1	-2	x	25µM*	x	x	11
COc1ccc(S(=O)(=O)N2CCCN(CC(=O)Nc3ccc(OC)cc3OC)CC2)cc1	-2	x	17%	x	x	-2
COc1cc(NC(=O)c2c(F)cccc2F)nc(OC)n1	2	-3	-1%	4%	-18%	0
COc1ccc(-c2c(C#N)c(N)nc3sc(C(=O)c4ccccc4)c(N)c23)cc1	2	0	0%	4%	1%	5
O=[N+]([O-])c1ccccc1N/N=C/c1c[nH]c2ccccc12	0	-3	0%	x	u	-1
Cc1cccc(-c2nc(CN3CCCC(C(=O)N4CCN(c5cc(Cl)ccc5C)CC4)C3)c(C)o2)c1 (stereo unspecified)	14	x	-1%	x	x	0
O=C(O)c1ccccc1-c1ccc(/C=c2\sc3nc4cc(Br)cnc4n3c2=O)o1	1	0	-1%	x	u	4
COc1ccc([S+](=O)([O-])N2CCN([S+](=O)([O-])c3ccc4c(c3)OCCO4)CC2)c(OC)c1	5	x	x	x	x	1
CCOC(=O)c1ccc(-c2ccc(/C=C(\C#N)c3nc4ccc(C)cc4[nH]3)o2)cc1	2	x	1.6µM*	x	x	120*
CC1=C(C(=O)Nc2ccccc2Br)C2(CCC(C)CC2)OC1=O (stereo unspecified)	-11	x	0%	x	x	0
NC(=O)c1ccc(Oc2ccc(Cl)c3ccccc23)c([N+](=O)[O-])c1	31*	-1	-1%	-16%	7%	0
Cc1ccc(SCC(=O)OCC(=O)N(C)CC(=O)Nc2ccc(F)cc2)cc1C	35*	1	x	x	x	0
CN(C)C(CNC(=O)c1ccc(-c2ccccc2)cc1)c1ccccc1 (stereo unspecified)	31*	1	x	x	-6%	1
CC(C)(C)C(=O)Cn1nc(Cl)nc1Cl	32*	-2	6%	12%	x	1
CCCCN(C)CCNC(=O)Cn1ncc2c3ccccc3n(CCC)c2c1=O	31*	x	-2%	x	x	0
CCOC(=O)C1CCN(C(=O)Cn2cc(C(=O)C3CC3)c3ccccc32)CC1	2	-1	-1%	5%	-6%	0
CCOC(=O)c1cc2c(=O)n3ccccc3nc2n(C(C)C)c1=NC(=O)C(C)(C)Oc1ccc(Cl)cc1	2	x	-2%	x	x	0
CCN(C(=O)C1CCN(S(=O)(=O)c2cc(Br)cc3c2N(C(C)=O)CC3)CC1)c1cccc(C)c1	-4	x	0%	x	x	-1
C=CCN1C(=O)[C@@H]2Cc3c([nH]c4ccccc34)C(c3ccc(O)cc3)N2C1=S (stereo partly specified)	7	8	x	x	0%	4
Cc1csc(=O)n1CC(=O)OCC(=O)Nc1ccc(F)c(F)c1	33*	2	x	x	x	0
Cc1ccc2cc3c(N)nn(C(=O)c4cccc(F)c4)c3nc2c1	2	x	9%	x	x	-2
CCCCN1C(=O)C(NC(=O)c2ccc(C(C)(C)C)cc2)(C(F)(F)F)C(C(=O)OC)=C1C (stereo unspecified)	-3	x	-1%	x	x	-1
